Test results as given in the supplement of paper PMC10849652.
About 7,900 targets were measured; listed, in parts, are those with a hit and a random draw of the rest. About 0.6% of all pairs of compound and target were hits.

compound: O=C(CCCCCCNC(=O)c1cnc(N(c2ccccc2)c2ccccc2Cl)nc1)NO [citarinostat]; assay: log2 fold change, soluble protein after heating vs DMSO (PISA); higher = thermal stabilisation; K562 cells, 10 uM, 30 min; active = over 0.2 and 3.5 SD of the protein, either way, in both replicates (recomputed)
Summary of the method: (§1)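 K562 cells at 2×10^6 cells/mL were treated for 30 min with 10 μM compound, and aliquots were heated for 3 min over 48°C-58°C before pooling. Extraction used PBS with 0.5% NP-40 at 4°C, and soluble protein was the supernatant after 21,000xg for 90 min, measured by TMTpro 16plex LC-MS/MS with channel sums equalised. Thermal stability values, relative to control samples and from duplicates, are log2 fold changes.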

UniProt Q9UGP4, sequence (Q9UGP4 whole entry, looked up): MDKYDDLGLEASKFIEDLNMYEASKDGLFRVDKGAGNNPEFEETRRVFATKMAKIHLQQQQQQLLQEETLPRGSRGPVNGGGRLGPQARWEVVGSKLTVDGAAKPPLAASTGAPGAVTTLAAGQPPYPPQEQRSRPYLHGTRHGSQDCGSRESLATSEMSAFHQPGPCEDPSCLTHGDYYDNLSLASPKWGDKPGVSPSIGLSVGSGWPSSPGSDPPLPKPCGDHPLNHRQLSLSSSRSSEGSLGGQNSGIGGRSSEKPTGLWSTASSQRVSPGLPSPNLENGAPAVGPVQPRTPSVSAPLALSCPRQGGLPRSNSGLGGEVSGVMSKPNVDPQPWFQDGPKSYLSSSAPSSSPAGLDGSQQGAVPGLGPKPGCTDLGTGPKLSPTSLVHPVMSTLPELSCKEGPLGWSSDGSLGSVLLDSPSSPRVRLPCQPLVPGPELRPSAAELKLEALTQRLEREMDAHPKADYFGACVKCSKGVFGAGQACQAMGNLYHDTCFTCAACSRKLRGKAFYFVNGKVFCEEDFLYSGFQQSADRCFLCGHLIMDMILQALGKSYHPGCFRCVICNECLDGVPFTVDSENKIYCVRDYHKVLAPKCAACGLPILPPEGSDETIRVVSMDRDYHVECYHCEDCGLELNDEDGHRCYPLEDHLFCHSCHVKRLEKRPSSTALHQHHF
UniProt Q07820, sequence (Q07820 whole entry, looked up): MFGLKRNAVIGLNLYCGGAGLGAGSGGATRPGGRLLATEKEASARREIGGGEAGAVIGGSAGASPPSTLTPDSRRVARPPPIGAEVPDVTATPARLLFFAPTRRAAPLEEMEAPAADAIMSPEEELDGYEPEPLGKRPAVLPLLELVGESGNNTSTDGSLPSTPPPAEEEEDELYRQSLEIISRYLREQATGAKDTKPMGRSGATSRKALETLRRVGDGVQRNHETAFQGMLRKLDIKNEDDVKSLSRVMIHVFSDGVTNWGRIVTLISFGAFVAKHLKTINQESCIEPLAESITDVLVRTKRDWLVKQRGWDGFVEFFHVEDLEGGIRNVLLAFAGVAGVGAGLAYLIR
UniProt Q4G0J3, sequence (Q4G0J3 whole entry, looked up): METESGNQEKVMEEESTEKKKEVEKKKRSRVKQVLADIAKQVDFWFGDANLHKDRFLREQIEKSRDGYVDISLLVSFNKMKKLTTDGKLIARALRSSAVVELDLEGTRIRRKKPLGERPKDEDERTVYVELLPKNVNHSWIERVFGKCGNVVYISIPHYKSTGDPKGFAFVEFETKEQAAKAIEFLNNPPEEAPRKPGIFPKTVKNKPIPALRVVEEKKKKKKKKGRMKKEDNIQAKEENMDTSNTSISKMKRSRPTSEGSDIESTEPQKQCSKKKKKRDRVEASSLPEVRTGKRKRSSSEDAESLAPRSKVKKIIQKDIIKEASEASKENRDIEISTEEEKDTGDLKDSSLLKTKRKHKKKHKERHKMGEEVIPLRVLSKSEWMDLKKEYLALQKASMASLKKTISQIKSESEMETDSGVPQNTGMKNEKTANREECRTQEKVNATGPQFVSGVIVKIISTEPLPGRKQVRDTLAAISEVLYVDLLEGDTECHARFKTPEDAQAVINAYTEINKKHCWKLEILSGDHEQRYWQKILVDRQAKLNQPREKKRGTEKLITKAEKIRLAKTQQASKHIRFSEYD
UniProt O14880, sequence (O14880 whole entry, looked up): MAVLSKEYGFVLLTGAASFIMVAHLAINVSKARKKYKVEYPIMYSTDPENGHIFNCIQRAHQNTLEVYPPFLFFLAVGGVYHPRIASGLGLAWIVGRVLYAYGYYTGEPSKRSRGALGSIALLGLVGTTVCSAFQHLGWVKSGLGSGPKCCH
UniProt Q9C0E8, sequence (Q9C0E8 whole entry, looked up): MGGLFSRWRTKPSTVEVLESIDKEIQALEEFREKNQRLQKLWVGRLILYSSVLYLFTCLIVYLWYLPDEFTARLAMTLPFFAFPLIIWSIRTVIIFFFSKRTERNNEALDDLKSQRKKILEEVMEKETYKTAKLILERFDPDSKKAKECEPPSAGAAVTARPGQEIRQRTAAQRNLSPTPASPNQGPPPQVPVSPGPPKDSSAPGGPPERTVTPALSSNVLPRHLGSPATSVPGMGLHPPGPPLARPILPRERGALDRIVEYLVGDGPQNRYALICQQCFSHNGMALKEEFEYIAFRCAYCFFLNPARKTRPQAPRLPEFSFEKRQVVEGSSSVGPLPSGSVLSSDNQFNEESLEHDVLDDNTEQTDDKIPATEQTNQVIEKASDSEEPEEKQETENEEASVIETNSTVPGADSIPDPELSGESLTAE
UniProt Q14676, sequence (Q14676 whole entry, looked up): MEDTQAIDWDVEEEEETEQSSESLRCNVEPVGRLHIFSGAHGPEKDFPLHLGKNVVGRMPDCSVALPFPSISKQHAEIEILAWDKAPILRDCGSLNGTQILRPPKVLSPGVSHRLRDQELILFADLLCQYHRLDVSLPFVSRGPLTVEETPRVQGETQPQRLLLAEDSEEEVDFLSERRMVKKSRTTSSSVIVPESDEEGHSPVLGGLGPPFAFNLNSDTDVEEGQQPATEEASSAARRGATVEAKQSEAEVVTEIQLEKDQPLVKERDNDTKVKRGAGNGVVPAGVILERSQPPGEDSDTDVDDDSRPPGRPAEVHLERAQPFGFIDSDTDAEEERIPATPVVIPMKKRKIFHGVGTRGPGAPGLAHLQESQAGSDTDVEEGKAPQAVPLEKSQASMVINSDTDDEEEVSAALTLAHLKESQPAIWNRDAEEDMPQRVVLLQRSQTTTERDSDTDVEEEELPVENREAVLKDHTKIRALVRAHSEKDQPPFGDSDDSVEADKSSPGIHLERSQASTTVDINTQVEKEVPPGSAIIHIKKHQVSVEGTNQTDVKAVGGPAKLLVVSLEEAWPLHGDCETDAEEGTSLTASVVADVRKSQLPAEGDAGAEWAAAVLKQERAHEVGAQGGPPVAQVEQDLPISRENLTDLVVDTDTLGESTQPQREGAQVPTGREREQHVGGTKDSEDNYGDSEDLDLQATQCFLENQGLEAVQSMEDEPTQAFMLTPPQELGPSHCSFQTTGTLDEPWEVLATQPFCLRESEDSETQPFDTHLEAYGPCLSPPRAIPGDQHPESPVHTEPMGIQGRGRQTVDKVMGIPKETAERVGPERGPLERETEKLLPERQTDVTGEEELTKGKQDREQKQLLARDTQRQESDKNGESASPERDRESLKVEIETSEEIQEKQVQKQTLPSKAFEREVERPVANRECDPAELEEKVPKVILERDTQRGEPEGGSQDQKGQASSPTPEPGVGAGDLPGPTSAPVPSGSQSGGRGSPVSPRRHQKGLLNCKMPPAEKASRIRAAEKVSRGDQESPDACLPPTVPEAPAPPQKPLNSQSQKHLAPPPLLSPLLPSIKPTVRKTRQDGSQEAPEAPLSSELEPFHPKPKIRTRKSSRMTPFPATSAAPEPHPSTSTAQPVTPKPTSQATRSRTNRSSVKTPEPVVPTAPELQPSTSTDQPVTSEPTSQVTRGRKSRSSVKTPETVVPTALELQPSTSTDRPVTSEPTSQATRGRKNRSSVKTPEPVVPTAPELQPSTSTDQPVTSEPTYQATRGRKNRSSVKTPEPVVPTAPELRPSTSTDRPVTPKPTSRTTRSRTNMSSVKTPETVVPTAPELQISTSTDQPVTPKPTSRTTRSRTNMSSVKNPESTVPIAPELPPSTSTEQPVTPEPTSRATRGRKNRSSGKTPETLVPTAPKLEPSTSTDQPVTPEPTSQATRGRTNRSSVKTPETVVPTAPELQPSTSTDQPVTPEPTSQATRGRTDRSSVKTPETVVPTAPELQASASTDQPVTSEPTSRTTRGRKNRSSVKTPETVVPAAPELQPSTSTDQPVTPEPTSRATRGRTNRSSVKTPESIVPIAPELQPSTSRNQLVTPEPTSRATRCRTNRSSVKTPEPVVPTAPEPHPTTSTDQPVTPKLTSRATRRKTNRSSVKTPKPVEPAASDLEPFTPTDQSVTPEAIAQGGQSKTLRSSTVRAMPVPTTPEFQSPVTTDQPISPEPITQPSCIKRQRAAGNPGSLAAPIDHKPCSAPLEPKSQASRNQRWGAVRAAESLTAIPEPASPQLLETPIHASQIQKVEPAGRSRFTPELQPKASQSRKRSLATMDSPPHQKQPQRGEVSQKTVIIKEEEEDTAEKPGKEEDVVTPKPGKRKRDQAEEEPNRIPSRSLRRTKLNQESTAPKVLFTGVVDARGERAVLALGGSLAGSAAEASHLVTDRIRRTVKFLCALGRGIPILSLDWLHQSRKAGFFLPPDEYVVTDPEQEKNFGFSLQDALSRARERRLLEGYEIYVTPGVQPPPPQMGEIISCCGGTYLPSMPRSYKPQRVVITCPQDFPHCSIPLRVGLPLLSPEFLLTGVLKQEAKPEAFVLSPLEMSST
UniProt Q16891, sequence (Q16891 whole entry, looked up): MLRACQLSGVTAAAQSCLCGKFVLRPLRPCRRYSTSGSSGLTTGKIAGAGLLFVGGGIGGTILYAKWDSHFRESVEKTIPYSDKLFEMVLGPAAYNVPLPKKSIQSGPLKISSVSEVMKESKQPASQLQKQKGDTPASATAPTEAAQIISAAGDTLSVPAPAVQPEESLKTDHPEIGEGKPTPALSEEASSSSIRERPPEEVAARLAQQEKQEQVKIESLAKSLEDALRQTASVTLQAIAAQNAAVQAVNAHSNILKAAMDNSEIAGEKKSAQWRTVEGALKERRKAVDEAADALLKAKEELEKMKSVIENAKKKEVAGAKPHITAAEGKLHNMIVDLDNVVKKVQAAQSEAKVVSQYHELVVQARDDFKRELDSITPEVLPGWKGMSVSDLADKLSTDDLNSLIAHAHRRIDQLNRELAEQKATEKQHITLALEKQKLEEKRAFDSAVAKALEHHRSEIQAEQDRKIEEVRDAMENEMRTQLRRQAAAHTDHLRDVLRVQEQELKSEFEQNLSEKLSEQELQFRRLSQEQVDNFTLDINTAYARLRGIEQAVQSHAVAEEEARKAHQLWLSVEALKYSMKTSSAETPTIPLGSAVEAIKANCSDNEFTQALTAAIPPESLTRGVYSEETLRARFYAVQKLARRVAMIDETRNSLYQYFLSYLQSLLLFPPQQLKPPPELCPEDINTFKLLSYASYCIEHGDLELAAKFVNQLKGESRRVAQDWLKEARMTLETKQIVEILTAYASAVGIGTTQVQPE

log2 fold change, inactive:
LUC7L2 (UniProt Q9Y383) 0.074
ILF3 isoform 7 (UniProt Q12906) -0.053
MAGOHB (UniProt Q96A72) 0.043
KDM5D isoform 3 (UniProt Q9BY66) 0.198
LIMD1 (UniProt Q9UGP4) 0.052
MED1 (UniProt Q15648) -0.001
MCL1 (UniProt Q07820) -0.079
LIMA1 isoform 4 (UniProt Q9UHB6) -0.024
LMBRD1 (UniProt Q9NUN5) 0.048
KIF13A (UniProt Q9H1H9) -0.041
MARCKSL1 (UniProt P49006) 0.162
LARP4 isoform 4 (UniProt Q71RC2) -0.004
KIF21A isoform 4 (UniProt Q7Z4S6) 0.002
LEMD3 (UniProt Q9Y2U8) 0.053
MAP3K7 (UniProt O43318) 0.063
MAPKAPK3 (UniProt Q16644) -0.012
MAPK14 isoform 2 (UniProt Q16539) 0.085
ITIH4 (UniProt Q14624) 0.054
MAGEA9 (UniProt P43362) 0.013
IMMT isoform 4 (UniProt Q16891) 0.007
MEPCE (UniProt Q7L2J0) 0.005
LSS (UniProt P48449) -0.01
LONP2 (UniProt Q86WA8) -0.069
KDM3B (UniProt Q7LBC6) 0.098
LARP4B (UniProt Q92615) -0.001
LDLR (UniProt P01130) -0.035
IRF2BPL (UniProt Q9H1B7) -0.001
LTN1 isoform 3 (UniProt O94822) 0.048
LARP7 isoform 3 (UniProt Q4G0J3) 0.043
LNPK (UniProt Q9C0E8) 0.002
MAP2K3 isoform 3 (UniProt P46734) -0.126
MICU2 (UniProt Q8IYU8) 0.042
MGST3 (UniProt O14880) -0.005
KSR1 (UniProt Q8IVT5) 0.045
IWS1 (UniProt Q96ST2) -0.059
MFN1 (UniProt Q8IWA4) 0.034
MARK3 (UniProt P27448) 0.103
MDC1 (UniProt Q14676) 0.062
MAP4 (UniProt E7EVA0) -0.164

compound: O=C(O)c1ccc2c(c1)nc(Nc1cccc(Cl)c1)c1ccncc12 [silmitasertib]; assay: as above
Summary of the method: as §1

log2 fold change, inactive:
LUC7L2 (UniProt Q9Y383) -0.233
ILF3 isoform 7 (UniProt Q12906) 0.189
MAGOHB (UniProt Q96A72) -0.006
KDM5D isoform 3 (UniProt Q9BY66) 0.176
LIMD1 (UniProt Q9UGP4) 0.03
MED1 (UniProt Q15648) -0.002
MCL1 (UniProt Q07820) 0.034
LIMA1 isoform 4 (UniProt Q9UHB6) -0.006
LMBRD1 (UniProt Q9NUN5) -0.028
KIF13A (UniProt Q9H1H9) 0
MARCKSL1 (UniProt P49006) -0.115
LARP4 isoform 4 (UniProt Q71RC2) 0.043
KIF21A isoform 4 (UniProt Q7Z4S6) 0.033
LEMD3 (UniProt Q9Y2U8) -0.068
MAP3K7 (UniProt O43318) 0.004
MAPKAPK3 (UniProt Q16644) 0.18
MAPK14 isoform 2 (UniProt Q16539) 0.477
ITIH4 (UniProt Q14624) 0.083
MAGEA9 (UniProt P43362) 0.052
IMMT isoform 4 (UniProt Q16891) -0.038
MEPCE (UniProt Q7L2J0) 0.02
LSS (UniProt P48449) 0.001
LONP2 (UniProt Q86WA8) 0.105
KDM3B (UniProt Q7LBC6) 0.056
LARP4B (UniProt Q92615) 0.008
LDLR (UniProt P01130) 0.074
IRF2BPL (UniProt Q9H1B7) 0.027
LTN1 isoform 3 (UniProt O94822) 0.035
LARP7 isoform 3 (UniProt Q4G0J3) 0.03
LNPK (UniProt Q9C0E8) 0.072
MAP2K3 isoform 3 (UniProt P46734) -0.024
MICU2 (UniProt Q8IYU8) 0.076
MGST3 (UniProt O14880) -0.011
KSR1 (UniProt Q8IVT5) -0.279
IWS1 (UniProt Q96ST2) 0.054
MFN1 (UniProt Q8IWA4) 0.102
MARK3 (UniProt P27448) -0.02
MDC1 (UniProt Q14676) -0.116
MAP4 (UniProt E7EVA0) 0.003
